The record followed here is PubChem BioAssay (NCATS).

The nature of assay [1]: Quantitative High-Throughput drug screen in 47 multiple myeloma cell lines against the NCATS MIPE library collection: MMM1_PLB cell viability assay (AID 1918976). Also: nearly all actives have a fitted effect of over 35% in size. A digest of the protocol:
(§1)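 Viability after 48 h drug exposure was measured as ATP-dependent luminescence. Cells, 500 per well, sat at 37 °C under 5% CO2; DMSO wells set 100%, media-only wells 0%.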

Assay [2] is described as follows: Quantitative High-Throughput drug screen in 47 multiple myeloma cell lines against the NCATS MIPE library collection: OCIMY1_PLB cell viability assay (AID 1918979). Also: nearly all actives have a fitted effect of over 35% in size. A digest of the protocol: as §1
Assay [3] in a line: Quantitative High-Throughput drug screen in 47 multiple myeloma cell lines against the NCATS MIPE library collection: MM1S_ATCC cell viability assay (AID 1918980). Also: nearly all actives have a fitted effect of over 45% in size. An outline of the steps: as §1
Assay [4] in a line: Quantitative High-Throughput drug screen in 47 multiple myeloma cell lines against the NCATS MIPE library collection: MM1R_ATCC cell viability assay (AID 1918981). Also: nearly all actives have a fitted effect of over 35% in size. An outline of the steps: as §1
The nature of assay [5]: Quantitative High-Throughput drug screen in 47 multiple myeloma cell lines against the NCATS MIPE library collection: KMS28PE_JCRB cell viability assay (AID 1918983). Also: nearly all actives have a fitted effect of over 35% in size. A digest of the protocol: as §1
Assay [6] is described as follows: Quantitative High-Throughput drug screen in 47 multiple myeloma cell lines against the NCATS MIPE library collection: OCIMY7_PLB cell viability assay (AID 1918987). Also: nearly all actives have a fitted effect of over 65% in size. An outline of the steps:
as §1

The nature of assay [7]: Quantitative High-Throughput drug screen in 47 multiple myeloma cell lines against the NCATS MIPE library collection: OCIMY5_PLB cell viability assay (AID 1918988). Also: nearly all actives have a fitted effect of over 65% in size. An outline of the steps: as §1
A short description of assay [8]: Quantitative High-Throughput drug screen in 47 multiple myeloma cell lines against the NCATS MIPE library collection: OPM1_PLB cell viability assay (AID 1918989). Also: nearly all actives have a fitted effect of over 40% in size. A digest of the protocol:
as §1

Assay [9] is described as follows: Quantitative High-Throughput drug screen in 47 multiple myeloma cell lines against the NCATS MIPE library collection: SKMM1_PLB cell viability assay (AID 1919863). Also: nearly all actives have a fitted effect of over 35% in size. Conditions: SKMM1 myeloma viability, CellTiter-Glo ATP, 48 h; viability: hits give low values. An outline of the steps:
as §1
A general note: Cellular ATP, detected with luciferase, serves as a proxy for viable cell number.

Assay [10] in a line: Quantitative High-Throughput drug screen in 47 multiple myeloma cell lines against the NCATS MIPE library collection: U266_ATCC cell viability assay (AID 1919864). Also: nearly all actives have a fitted effect of over 35% in size. A digest of the protocol: as §1
Assay [11] is described as follows: Quantitative High-Throughput drug screen in 47 multiple myeloma cell lines against the NCATS MIPE library collection: XG6_PLB cell viability assay (AID 1919865). Also: nearly all actives have a fitted effect of over 40% in size. An outline of the steps: as §1
Assay [12] is described as follows: Quantitative High-Throughput drug screen in 47 multiple myeloma cell lines against the NCATS MIPE library collection: NCIH929_DSMZ cell viability assay (AID 1918978). Also: nearly all actives have a fitted effect of over 35% in size. A digest of the protocol:
as §1

The nature of assay [13]: Quantitative High-Throughput drug screen in 47 multiple myeloma cell lines against the NCATS MIPE library collection: VP6_DJ cell viability assay (AID 1919867). Also: nearly all actives have a fitted effect of over 40% in size. A digest of the protocol:
as §1

The nature of assay [14]: Quantitative High-Throughput drug screen in 47 multiple myeloma cell lines against the NCATS MIPE library collection: LP1_DSMZ cell viability assay (AID 1918982). Also: nearly all actives have a fitted effect of over 35% in size. An outline of the steps:
as §1

Assay [15] is described as follows: Quantitative High-Throughput drug screen in 47 multiple myeloma cell lines against the NCATS MIPE library collection: XG1_PLB cell viability assay (AID 1919866). Also: nearly all actives have a fitted effect of over 35% in size. A digest of the protocol: as §1
Assay [16] is described as follows: Quantitative High-Throughput drug screen in 47 multiple myeloma cell lines against the NCATS MIPE library collection: L363_DSMZ cell viability assay (AID 1918984). Also: nearly all actives have a fitted effect of over 40% in size. An outline of the steps:
as §1

Assay [17] is described as follows: Quantitative High-Throughput drug screen in 47 multiple myeloma cell lines against the NCATS MIPE library collection: UTMC2_PLB cell viability assay (AID 1919868). Also: nearly all actives have a fitted effect of over 55% in size. Conditions: CellTiter-Glo ATP luminescence, 48 h; viability (% of DMSO control): at 45.8 µM (top of the series). An outline of the steps: as §1
Assay [18] in a line: Quantitative High-Throughput drug screen in 47 multiple myeloma cell lines against the NCATS MIPE library collection: KMS34_JCRB cell viability assay (AID 1918985). Also: nearly all actives have a fitted effect of over 40% in size. An outline of the steps:
as §1

Results filed as inconclusive are left out. Values without a mark were called inactive. Activity calls are given as the source filed them. Calls follow the shape of the dose curve; as a rule, active = well fitted curve in the direction sought with a large enough effect; inconclusive = small, poorly fitted or top-dose-only effect, or another doubt; inactive = no such curve, though single readings can be large; an effect the other way counts as inactive or inconclusive.
Potency is read from the fitted curve at half-maximal effect.

On to `Cc1ccc(NC(=O)c2cccc(C(C)(C)C#N)c2)cc1Nc1ccc2ncn(C)c(=O)c2c1`, for which the Potency is 16.6 µM (active) in [1]; 0.264 µM (active) in assay [2]; 6.62 µM (active) in assay [3]; 6.62 µM (active) in [4]; 11.8 µM (active) in assay [5]; 0.935 µM (active) in assay [6]. Also, the Potency in assay [7] was 16.6 µM (active); in [8] it was 14.8 µM (active); in [9], 1.66 µM (active); in [10] it was 18.7 µM (active); in assay [11] it was 5.26 µM (active).
For `Cc1cccc(-c2nn(C(=S)Nc3ccccc3)cc2-c2ccnc3ccccc23)n1`, the Potency was 16.6 µM (active) in assay [1]; 2.35 µM (active) in [12]; 16.6 µM (active) in assay [3]; 18.7 µM (active) in assay [5]; 1.48 µM (active) in [7]; 6.62 µM (active) in assay [8]. For the same compound, in assay [13], the Potency is 9.35 µM (active). Moreover, the Potency result in [2] and in assay [11] was “inactive” throughout.
In the case of `O=C1CCC(N2C(=O)c3ccccc3C2=O)C(=O)N1` (stereo not drawn), the Potency was 2.96 µM (active) in assay [1], 23.5 µM (active) in assay [9], 18.7 µM (active) in assay [10] and 3.72 µM (active) in assay [15]. Also, the Potency entry in [12], in [2], in assay [14], in assay [8] and in assay [11] was “inactive” throughout.
Consider `N#Cc1ccc(C(c2ccc(C#N)cc2)n2cncn2)cc1`, for which the Potency in [1] was 11.8 µM (active); in assay [2], 3.72 µM (active); in assay [5], 6.62 µM (active); in assay [8] it was 16.6 µM (active); in [9], 6.62 µM (active); in assay [10] it was 16.6 µM (active). Moreover, the Potency in [13] was 16.6 µM (active). Also, the Potency result in assay [12] is “inactive”.
Regarding `CCn1c(-c2nonc2N)nc2cnc(Oc3cccc(NC(=O)c4ccc(OCCN5CCOCC5)cc4)c3)cc21`, the Potency in assay [1] is 10.5 µM (active); in assay [12], 9.35 µM (active); in assay [3], 18.7 µM (active); in assay [4], 16.6 µM (active); in [14], 14.8 µM (active); in assay [16], 8.33 µM (active). The Potency is 2.35 µM (active) in [6]; 16.6 µM (active) in assay [8]; 20.9 µM (active) in assay [11]; 8.33 µM (active) in [13]; 0.935 µM (active) in assay [17].
As to `Nc1nc2[nH]cc(CCc3ccc(C(=O)N[C@@H](CCC(=O)O)C(=O)O)cc3)c2c(=O)[nH]1`, the Potency was 2.09 µM (active) in assay [1], 2.96 µM (active) in assay [8] and 5.26 µM (active) in assay [9]. Moreover, the Potency entry in assay [12], in assay [2], in assay [4], in [5], in [6] and in [11] was “inactive” in each case. Further, the Potency result in assay [15] is “inactive”.
`Cc1cc([C@@H](C)Nc2ccccc2C(=O)O)c2nc(N3CCOCC3)cc(=O)n2c1`: the Potency in [1] was 19.1 µM (active); in assay [2], 8.55 µM (active); in [3], 9.59 µM (active); in assay [4], 27 µM (active); in assay [18] it was 2.7 µM (active); in [6] it was 2.15 µM (active). Moreover, the Potency in assay [7] is 38.2 µM (active); in assay [8], 17.1 µM (active); in [9] it was 27 µM (active); in assay [10], 5.4 µM (active); in assay [11], 1.91 µM (active); in assay [15], 4.29 µM (active). In addition, the Potency in [13] was 9.59 µM (active); in assay [17], 3.82 µM (active).
For the compound `Cc1ccc(-n2nc(C(C)(C)C)cc2NC(=O)Nc2ccc(OCCN3CCOCC3)c3ccccc23)cc1`, the Potency in assay [1] is 20.9 µM (active); in assay [12], 0.59 µM (active); in [3] it was 4.18 µM (active); in assay [6], 2.96 µM (active); in [7], 20.9 µM (active); in assay [8], 26.4 µM (active). Besides, the Potency in [10] was 23.5 µM (active); in assay [11] it was 3.32 µM (active); in assay [13], 10.5 µM (active); in assay [17], 4.18 µM (active). For the same compound, the Potency result in [2] and in [14] was “inactive” in each case.
For `CCCn1c(=O)c2[nH]c(C34CC5CC3C[C@@H](C5)C4)nc2n(CCC)c1=O`, the Potency in [1] was 18.7 µM (active); in assay [4], 11.8 µM (active); in assay [14] it was 11.8 µM (active); in assay [5], 20.9 µM (active). Also, the Potency entry in assay [12], in assay [2], in assay [8], in [10] and in assay [17] was “inactive” throughout.
